A short description of experiment [1]: ATG_M_61_CIS: Attagene CIS-FACTORIAL HepG2 Assay for M61 Transcription Factor (Internal Marker) (AID 2282937). The following applies: HepG2 Attagene CIS-FACTORIAL M61 internal marker reporter; actives raise or lower the signal. In outline:
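Readout: fluorescent reporter mRNA fragments resolved by capillary electrophoresis after RT-PCR. Transiently transfected human HepG2 cells carried MRTU constructs reporting endogenous TF activity; 24 h chemical exposure; gain or loss of signal fitted relative to DMSO.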

Experiment [2] is described as follows: ATG_EGR_CIS: Attagene CIS-FACTORIAL HepG2 Assay for human Early Growth Response 1 (EGR1) (AID 2282938). Conditions: HepG2 Attagene CIS-FACTORIAL EGR reporter mRNA; actives raise or lower the signal. In outline:
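Read-out: fluorescent reporter-mRNA fragments resolved by capillary electrophoresis after RT-PCR, 24 h post-dose in transiently transfected HepG2. Endogenous transcription-factor activity reported via cis-element-regulated reporter units; gain or loss fitted relative to DMSO.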

Experiment [3] can be described thus: ATG_M_19_CIS: Attagene CIS-FACTORIAL HepG2 Assay for M19 Transcription Factor (Internal Marker) (AID 2282939). Conditions: HepG2 Attagene CIS-FACTORIAL M19 internal marker reporter; actives raise or lower the signal. In outline: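 Internal marker readout, fitted in both directions against DMSO, from HepG2 cells carrying transfected cis-element reporter constructs; RT-PCR and capillary electrophoresis of reporter mRNA after 24 h exposure.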

Experiment [4] is described as follows: ATG_Ets_CIS: Attagene CIS-FACTORIAL HepG2 Assay for human Erythroblast Transformation Specific (ETS) (AID 2282941). The following applies: HepG2 ETS cis-reporter transcription, actives raise or lower the signal. In outline: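 After transient cis-reporter transfection, HepG2 cells receive test chemical for 24 h. Reporter mRNA levels, measured by RT-PCR and capillary electrophoresis fluorescence, are analysed bidirectionally relative to the DMSO baseline.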

Experiment [5] concerns the target Hepatocyte nuclear factor 3-beta (Homo sapiens) (UniProt Q9Y261). Kind of experiment: ATG_FoxA2_CIS: Attagene CIS-FACTORIAL HepG2 Assay for human Forkhead box A2 (FOXA2) (AID 2282942). Conditions: HepG2 cis-reporter transcription factor activity, 24 h; actives raise or lower the signal. In outline: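 Readout: fluorescent reporter transcripts resolved by capillary electrophoresis after RT-PCR. Transiently transfected HepG2, 24 h compound exposure, endogenous TF activity at cis promoter elements. Gain or loss of signal fitted relative to DMSO.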

A short description of experiment [6]: ATG_FoxO_CIS: Attagene CIS-FACTORIAL HepG2 Assay for human Forkhead box O (FoxO) (AID 2282943). The following applies: HepG2 Attagene cis-reporter, FoxO element, mRNA; actives raise or lower the signal. A digest of the protocol:
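Read-out: fluorescence of 6-FAM-labelled reporter cDNA fragments resolved by capillary electrophoresis. Transiently transfected HepG2 cells were dosed for 24 h; activity fitted in both directions relative to DMSO controls.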

Experiment [7] is described as follows: ATG_GATA_CIS: Attagene CIS-FACTORIAL HepG2 Assay for human GATA Binding Protein (AID 2282944). The following applies: HepG2 GATA cis-element reporter, Attagene multiplex mRNA; actives raise or lower the signal. A digest of the protocol: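 Reporter transcripts from a GATA cis-regulated unit, among multiplexed reporters in transfected HepG2 cells, were measured by RT-PCR with capillary electrophoresis after 24 h dosing. Induction or loss scored relative to DMSO.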

Experiment [8] in a line: ATG_GLI_CIS: Attagene CIS-FACTORIAL HepG2 Assay for human Zinc Finger Protein GLI1 (AID 2282945). Conditions: HepG2, Attagene cis-factorial reporter mRNA, GLI element; actives raise or lower the signal. A digest of the protocol: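 Transiently transfected HepG2 cells report endogenous transcription factor activity via cis-element-driven reporter units. After 24 h compound exposure, reporter mRNA was measured by RT-PCR with capillary electrophoresis; bidirectional fitting against DMSO baseline.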

Experiment [9] can be described thus: ATG_GRE_CIS: Attagene CIS-FACTORIAL HepG2 Assay for human Glucocorticoid Response Elements (GRE) (AID 2282947). The following applies: HepG2 GRE cis-reporter, Attagene multiplex mRNA; actives raise or lower the signal. A digest of the protocol:
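Transiently transfected HepG2 cells carrying GRE cis-reporter units (endogenous TF activity) dosed 24 h; reporter mRNA quantified by RT-PCR, 6-FAM labelling, HpaI digestion and capillary electrophoresis. Bidirectional fit versus DMSO baseline.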

Experiment [10] can be described thus: ATG_ISRE_CIS: Attagene CIS-FACTORIAL HepG2 Assay for human Interferon Regulatory Factor 1 (IRF1) binding to an Interferon-Stimulated Response Element (ISRE) (AID 2282948). The following applies: HepG2 ISRE cis-reporter (Attagene), mRNA transcription readout; actives raise or lower the signal. In outline: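 Quantitation relies on labelled RT-PCR fragments separated by capillary electrophoresis. Human HepG2 cells bearing cis-promoter reporter constructs were treated 24 h; DMSO served as baseline for bidirectional fitting.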

A short description of experiment [11]: ATG_M_06_CIS: Attagene CIS-FACTORIAL HepG2 Assay for M06 Transcription Factor (Internal Marker) (AID 2282950). The following applies: HepG2 Attagene CIS-FACTORIAL M06 internal marker reporter; actives raise or lower the signal. In outline: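 Serves as a background control readout. Transfected HepG2 exposed to compounds for 24 h, then reporter transcripts quantified by fluorescent RT-PCR and capillary electrophoresis. Both directions fitted against DMSO baseline.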

Experiment [12] concerns the target Hypoxia-inducible factor 1-alpha (Homo sapiens) (UniProt Q16665). Kind of experiment: ATG_HIF1a_CIS: Attagene CIS-FACTORIAL HepG2 Assay for human Hypoxia Inducible Factor 1 (HIF1A) (AID 2282951). Conditions: HepG2 Attagene cis-factorial HIF1a reporter transcription; actives raise or lower the signal. A digest of the protocol: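 RT-PCR/capillary electrophoresis fluorescence readout of reporter transcripts from endogenous-TF-driven cis elements in transfected HepG2 cells, 24 h exposure; activity fitted in both directions against DMSO controls.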

The target of experiment [13] is Hepatocyte nuclear factor 6 (Homo sapiens) (UniProt Q9UBC0). In words: ATG_HNF6_CIS: Attagene CIS-FACTORIAL HepG2 Assay for human Hepatocyte Nuclear Factor 6 (HNF6) (AID 2282952). Conditions: HepG2 Attagene cis-factorial HNF6 reporter transcription; actives raise or lower the signal. A digest of the protocol:
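Multiplexed mRNA reporter assay in transfected HepG2; 24 h dosing; RT-PCR plus capillary electrophoresis fluorescence; DMSO-referenced bidirectional curve fitting.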

The target of experiment [14] is Heat shock factor protein 1 (Homo sapiens) (UniProt Q00613). Kind of experiment: ATG_HSE_CIS: Attagene CIS-FACTORIAL HepG2 Assay for human Heat Shock Transcription Factor 1 (HSE) (AID 2282953). Conditions: HepG2 HSE cis-reporter, Attagene RNA transcription; actives raise or lower the signal. In outline:
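Endogenous transcription factor activity in transiently transfected HepG2, read as reporter mRNA by RT-PCR with fluorescent capillary electrophoresis after 24 h. Gain or loss of signal fitted versus DMSO baseline.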

Experiment [15] is described as follows: ATG_MRE_CIS: Attagene CIS-FACTORIAL HepG2 Assay for human Metal Responsive Element (MRE) (AID 2282954). Conditions: HepG2 MRE cis-reporter transcription, Attagene multiplex; actives raise or lower the signal. A digest of the protocol:
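HepG2 cells transiently transfected with cis-element-driven reporter units; mRNA measured 24 h after dosing. Reporter transcripts quantified by RT-PCR, FAM labelling, HpaI digestion and capillary electrophoresis; bidirectional fit versus DMSO.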

Experiment [16] is described as follows: ATG_PBREM_CIS: Attagene CIS-FACTORIAL HepG2 Assay for human Phenobarbital-responsive Enhancer Module (PBREM) (AID 2282955). The following applies: HepG2 PBREM cis-reporter, Attagene multiplexed transcription; actives raise or lower the signal. In outline:
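Reporter mRNA read by RT-PCR, 6-FAM primer extension, HpaI digestion and capillary electrophoresis. Transfected HepG2 cells, 24 h compound exposure. Gain or loss of signal fitted bidirectionally relative to DMSO baseline.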

Experiment [17] concerns the target Bile acid receptor (Homo sapiens) (UniProt Q96RI1). Kind of experiment: ATG_IR1_CIS: Attagene CIS-FACTORIAL HepG2 Assay for human Nuclear Receptor Subfamily 1 Group H Member 4 (NR1H4), IR1 submotif (AID 2282946). The following applies: IR1 reporter transcription, actives raise or lower the signal. A digest of the protocol:
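HepG2 cells transiently transfected with multiple cis-promoter-driven reporter units to measure endogenous transcription factor activity; 24 h exposure. Reporter mRNA read by RT-PCR, FAM labelling, HpaI digestion and capillary electrophoresis. Bidirectional fit versus DMSO.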

A short description of experiment [18]: ATG_M_32_CIS: Attagene CIS-FACTORIAL HepG2 Assay for M32 Transcription Factor (Internal Marker) (AID 2282949).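 Also: background control marker of the multiplexed CIS panel rather than a real target.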 The following applies: HepG2 Attagene cis-factorial M32 reporter, mRNA; actives raise or lower the signal. A digest of the protocol:
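HepG2 cells transiently transfected with multiplexed cis-regulated reporter units, dosed 24 h. Reporter mRNA quantified by RT-PCR, 6-FAM labelling, HpaI digestion and capillary electrophoresis; bidirectional fit vs DMSO.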

Each structure is given as a SMILES string. Activity calls are given as the source filed them. The calls were made as follows: active = hit-call score of the fitted dose curve at least 0.9, where 1 is the maximum; inactive = score below 0.9.

Sequence of Hepatocyte nuclear factor 3-beta (Homo sapiens) (Q9Y261 whole entry, looked up): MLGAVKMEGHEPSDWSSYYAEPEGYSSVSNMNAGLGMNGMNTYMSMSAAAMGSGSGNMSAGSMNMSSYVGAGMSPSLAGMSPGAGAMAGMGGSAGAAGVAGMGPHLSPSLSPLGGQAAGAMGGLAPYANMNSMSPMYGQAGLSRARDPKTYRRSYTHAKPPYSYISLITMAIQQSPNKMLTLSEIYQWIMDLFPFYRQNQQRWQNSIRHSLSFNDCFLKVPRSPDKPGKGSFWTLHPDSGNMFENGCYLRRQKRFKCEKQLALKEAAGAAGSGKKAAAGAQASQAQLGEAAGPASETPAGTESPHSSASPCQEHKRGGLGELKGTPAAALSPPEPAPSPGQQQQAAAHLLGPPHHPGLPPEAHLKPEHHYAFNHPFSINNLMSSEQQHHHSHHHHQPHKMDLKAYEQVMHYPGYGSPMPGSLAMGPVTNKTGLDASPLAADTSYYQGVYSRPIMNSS
Sequence of Hypoxia-inducible factor 1-alpha (Homo sapiens) (Q16665 whole entry, looked up): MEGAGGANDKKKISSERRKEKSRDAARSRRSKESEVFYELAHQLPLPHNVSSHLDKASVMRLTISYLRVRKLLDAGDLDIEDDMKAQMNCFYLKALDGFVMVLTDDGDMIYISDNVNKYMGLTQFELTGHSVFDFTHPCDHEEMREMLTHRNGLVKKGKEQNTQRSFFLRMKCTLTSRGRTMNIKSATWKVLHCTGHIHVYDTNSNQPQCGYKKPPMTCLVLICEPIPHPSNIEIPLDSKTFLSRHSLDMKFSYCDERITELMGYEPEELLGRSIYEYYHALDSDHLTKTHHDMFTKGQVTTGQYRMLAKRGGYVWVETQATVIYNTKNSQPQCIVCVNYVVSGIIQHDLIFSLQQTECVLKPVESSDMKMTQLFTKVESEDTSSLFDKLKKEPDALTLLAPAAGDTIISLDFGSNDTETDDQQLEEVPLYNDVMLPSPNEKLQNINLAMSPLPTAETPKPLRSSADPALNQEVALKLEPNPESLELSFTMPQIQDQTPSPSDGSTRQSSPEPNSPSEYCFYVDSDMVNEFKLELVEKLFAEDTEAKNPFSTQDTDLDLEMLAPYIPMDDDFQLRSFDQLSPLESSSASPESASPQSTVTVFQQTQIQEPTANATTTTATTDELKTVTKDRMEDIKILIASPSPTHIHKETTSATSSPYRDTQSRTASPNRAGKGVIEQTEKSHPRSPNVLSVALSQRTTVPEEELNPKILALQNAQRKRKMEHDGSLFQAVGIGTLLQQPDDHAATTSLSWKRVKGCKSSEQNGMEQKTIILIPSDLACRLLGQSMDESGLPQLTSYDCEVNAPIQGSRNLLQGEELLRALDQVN
Sequence of Heat shock factor protein 1 (Homo sapiens) (Q00613 whole entry, looked up): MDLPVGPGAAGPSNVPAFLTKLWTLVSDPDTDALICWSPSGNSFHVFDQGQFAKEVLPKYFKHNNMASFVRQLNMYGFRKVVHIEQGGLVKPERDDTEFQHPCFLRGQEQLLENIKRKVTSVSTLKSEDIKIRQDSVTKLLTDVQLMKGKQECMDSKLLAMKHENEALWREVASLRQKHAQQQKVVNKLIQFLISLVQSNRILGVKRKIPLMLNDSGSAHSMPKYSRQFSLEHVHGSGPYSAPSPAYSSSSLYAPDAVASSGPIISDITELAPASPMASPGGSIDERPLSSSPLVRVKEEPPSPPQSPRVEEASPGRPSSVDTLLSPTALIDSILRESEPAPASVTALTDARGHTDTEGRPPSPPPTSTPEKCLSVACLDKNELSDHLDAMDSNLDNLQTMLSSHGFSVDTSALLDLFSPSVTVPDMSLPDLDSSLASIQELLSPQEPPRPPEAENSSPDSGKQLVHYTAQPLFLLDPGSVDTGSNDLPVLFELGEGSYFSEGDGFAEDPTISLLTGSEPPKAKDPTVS
Sequence of Bile acid receptor (Homo sapiens) (Q96RI1 whole entry, looked up): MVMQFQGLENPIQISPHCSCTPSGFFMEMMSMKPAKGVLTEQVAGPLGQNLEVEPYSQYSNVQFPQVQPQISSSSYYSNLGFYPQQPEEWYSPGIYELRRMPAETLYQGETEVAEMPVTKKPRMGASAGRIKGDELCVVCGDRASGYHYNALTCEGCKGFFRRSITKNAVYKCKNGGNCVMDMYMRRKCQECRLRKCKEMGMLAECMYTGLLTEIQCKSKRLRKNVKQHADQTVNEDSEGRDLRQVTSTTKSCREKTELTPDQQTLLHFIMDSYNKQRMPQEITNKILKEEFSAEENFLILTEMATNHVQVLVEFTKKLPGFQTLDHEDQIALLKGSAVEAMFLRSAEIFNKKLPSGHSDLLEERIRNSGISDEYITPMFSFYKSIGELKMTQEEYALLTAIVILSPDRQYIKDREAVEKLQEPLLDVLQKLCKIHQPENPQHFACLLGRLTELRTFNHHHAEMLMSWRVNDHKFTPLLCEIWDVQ
Sequence of Hepatocyte nuclear factor 6 (Homo sapiens) (Q9UBC0 whole entry, looked up): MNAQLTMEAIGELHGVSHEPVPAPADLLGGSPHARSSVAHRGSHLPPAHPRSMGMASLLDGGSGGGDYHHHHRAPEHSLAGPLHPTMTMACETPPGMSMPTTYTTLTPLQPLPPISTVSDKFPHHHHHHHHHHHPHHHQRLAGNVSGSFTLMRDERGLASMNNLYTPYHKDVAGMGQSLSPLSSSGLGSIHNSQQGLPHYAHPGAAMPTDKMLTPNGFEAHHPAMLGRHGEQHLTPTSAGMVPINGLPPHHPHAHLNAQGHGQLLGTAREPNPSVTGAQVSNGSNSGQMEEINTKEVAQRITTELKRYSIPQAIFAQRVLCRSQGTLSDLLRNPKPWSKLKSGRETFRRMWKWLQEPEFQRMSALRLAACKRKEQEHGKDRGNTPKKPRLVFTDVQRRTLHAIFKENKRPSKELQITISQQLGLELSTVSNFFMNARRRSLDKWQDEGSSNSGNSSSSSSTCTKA

In the case of `On1ccccc1=S`, the compound was called inactive in [1], in [2], in experiment [3], in [4], in experiment [5] and in [6]. In addition, the compound was called inactive in [7], in [8], in experiment [9], in [10], in experiment [11] and in experiment [12]. Further, the result in experiment [13], in experiment [15] and in experiment [16] was inactive. For the same compound, the half-maximal activity concentration (AC50) in experiment [14] is 26 µM (active).

For the compound `Clc1nc(Cl)c(Cl)c(Cl)c1Cl`, the outcome in experiment [1], in experiment [2], in [3], in experiment [4], in experiment [5] and in [6] was inactive. The result in [7], in experiment [8], in [9], in [10], in experiment [11] and in experiment [12] was inactive. The outcome in [13], in [14], in experiment [15] and in experiment [16] was inactive.

As to `CC(C)=CCC/C(C)=C/CO`, the result in experiment [1], in experiment [2], in [3], in experiment [4], in experiment [5] and in experiment [6] was inactive. Besides, the compound was called inactive in experiment [7], in [8], in [17], in experiment [9], in experiment [10] and in experiment [18]. Also, the compound was classed as inactive in experiment [11], in [13] and in experiment [15].

For `C1N2CN3CN1CN(C2)C3`, the compound was called inactive in [1], in experiment [2], in experiment [3], in [4], in experiment [5] and in experiment [6]. Moreover, the outcome in experiment [7], in experiment [8], in experiment [17], in [10], in experiment [18] and in [11] was inactive. The call in experiment [12], in experiment [13], in [14], in experiment [15] and in [16] was inactive.

Turning to `CCCCC(CC)COC(=O)c1ccc(C(=O)OCC(CC)CCCC)cc1` (configuration not stated), the outcome in [1], in experiment [2], in experiment [3], in [4], in experiment [5] and in [6] was inactive. In addition, the result in [7], in experiment [8], in experiment [17], in experiment [10], in experiment [18] and in [11] was inactive. Besides, the compound was called inactive in experiment [12], in experiment [13], in experiment [14] and in experiment [15].

On to `O=C(O)CCN(C1(C(=O)NO)CCCC1)S(=O)(=O)c1ccc(Oc2ccc(F)cc2)cc1`, for which the compound was called inactive in experiment [1], in experiment [2], in experiment [3], in experiment [4], in experiment [5] and in [6]. Moreover, the call in [7], in experiment [8], in experiment [10], in [18], in experiment [11] and in [12] was inactive. Besides, the call in experiment [13], in experiment [14], in experiment [15] and in experiment [16] was inactive.

As for `CC(C)CCCCCCOC(=O)c1ccc(C(=O)OCCCCCCC(C)C)c(C(=O)OCCCCCCC(C)C)c1`, the result in experiment [1], in [2], in [3], in experiment [4], in experiment [5] and in experiment [6] was inactive. Also, the compound was called inactive in [7], in [8], in experiment [10], in [11], in experiment [12] and in [13]. Further, the result in experiment [14], in experiment [15] and in experiment [16] was inactive.

For the compound `NC(=O)NO`, the compound was classed as inactive in experiment [1], in experiment [2], in [3], in [4], in experiment [5] and in [6]. For the same compound, the compound was classed as inactive in experiment [7], in [8], in [9], in experiment [10], in experiment [18] and in experiment [11]. Moreover, the call in [13], in [14], in experiment [15] and in [16] was inactive.

A word on the AC50: it is the concentration at which the activity in the assay is half-maximal.
